Our source for the Potency values is PubChem BioAssay AID1347046 (National Center for Advancing Translational Sciences (NCATS), 2019).

Out of some 1,400 compounds screened, about 940 (67%) were called active. Inconclusive results (about 27%) are left out. Calls come from the whole dose curve. The set was probably picked from earlier hits. Not all results are given here.
Potency is the fitted concentration of half-maximal effect.

This experiment deals with Atrial natriuretic peptide receptor 2 (Homo sapiens) (UniProt P20594). As to the kind of experiment: Natriuretic polypeptide receptor (hNpr2) antagonism - Subtype selectivity assay. Note: nearly all actives have a fitted effect of over 70% in size. The note with it: HEK293 hNpr2 GloSensor cGMP luminescence, CNP-stimulated. The method, then: F. Fan, B. F. Binkowski, B. L. Butler, P. F. Stecha, M. K. Lewis, K. V. Wood, Novel genetically encoded biosensors using firefly luciferase. ACS Chem Biol 3, 346-351 (2008).
Chain of Atrial natriuretic peptide receptor 2 (Homo sapiens) (P20594 whole entry, looked up): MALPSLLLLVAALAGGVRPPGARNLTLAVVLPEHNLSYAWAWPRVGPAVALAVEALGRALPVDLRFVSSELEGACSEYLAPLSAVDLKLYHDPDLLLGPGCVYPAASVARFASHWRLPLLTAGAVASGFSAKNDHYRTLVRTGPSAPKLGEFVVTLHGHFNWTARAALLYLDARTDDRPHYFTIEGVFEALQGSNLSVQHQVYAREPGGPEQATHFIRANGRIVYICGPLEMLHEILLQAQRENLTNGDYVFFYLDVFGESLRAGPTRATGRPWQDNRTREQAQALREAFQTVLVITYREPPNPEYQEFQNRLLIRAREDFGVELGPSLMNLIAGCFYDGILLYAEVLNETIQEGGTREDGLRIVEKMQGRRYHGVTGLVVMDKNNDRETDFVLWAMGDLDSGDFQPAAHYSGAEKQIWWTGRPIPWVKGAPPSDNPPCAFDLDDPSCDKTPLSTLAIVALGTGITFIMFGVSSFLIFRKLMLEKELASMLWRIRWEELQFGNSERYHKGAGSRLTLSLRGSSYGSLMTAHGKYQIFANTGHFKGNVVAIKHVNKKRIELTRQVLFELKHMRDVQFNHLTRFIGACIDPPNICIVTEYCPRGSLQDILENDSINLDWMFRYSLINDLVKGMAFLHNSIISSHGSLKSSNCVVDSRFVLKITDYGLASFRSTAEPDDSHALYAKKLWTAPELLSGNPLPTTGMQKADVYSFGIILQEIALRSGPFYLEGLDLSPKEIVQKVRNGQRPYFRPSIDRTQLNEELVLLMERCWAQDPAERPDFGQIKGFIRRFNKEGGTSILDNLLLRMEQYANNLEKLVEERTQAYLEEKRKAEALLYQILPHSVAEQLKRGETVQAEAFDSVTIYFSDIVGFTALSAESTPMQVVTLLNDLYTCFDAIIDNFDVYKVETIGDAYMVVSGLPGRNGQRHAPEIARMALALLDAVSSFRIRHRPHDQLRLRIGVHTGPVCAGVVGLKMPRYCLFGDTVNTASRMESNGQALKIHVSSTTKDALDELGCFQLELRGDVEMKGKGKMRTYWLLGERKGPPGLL
PROTOCOL TABLE (as described by Inglese J, Shamu CE and Guy RK. 2007) SEQUENCE No. (e.g., 1, 2, 3, etc.); PARAMETER (e.g., Cells, Incubation, Reagent, etc.); VALUE and DESCRIPTION. 1. Cells. Seed 1500 HEK293 cGMP-sensor cells expressing hNpr2 per well in 4uL into Greiner 1536-well white/solid bottom high base, TC plates. 2. Incubation. Incubate plated cells at 37C in 5% CO2, 95% RH overnight. 3. Reagent. Add 1uL per well GloSensor reagent from Promega (2% final concentration) or CO2 independent media vehicle control to respective columns of Greiner 1536-well plates. 4. Incubation. Incubate plated cells at ambient temperature for 2 h., protect from light. 5. Compounds. Library compounds and DMSO vehicle control added at 23nL per well, transferred by Pin Tool. 6. Incubation. Incubate plated cells for 30 min. at ambient temperature, protect from light. 7. Detector. GloSensor baseline pre-read luminescence measured using CCD-based camera (Viewlux). 8. Compound. Add 1uL of hNppC peptide to 1 nM final concentration to stimulate hNpr2 or CO2 independent media as vehicle control. 9. Incubation. Incubate treated cells at ambient temperature for 20 min., protect from light. 10. Detector. GloSensor post-hNppC luminescence measured using CCD-based camera (Viewlux). NOTES (numbers refer to Sequence numbers above) 1. HEK293 cells expressing hNpr2 and GIP/pGS-40F were grown to 85-95% confluence (48-72 h) in T175 culture flasks (CO2 independent media supplemented with 10% FBS, 1% Pen/Strep antibiotics, and 1 ug/mL puromycin). Trypsinize and harvest cells from T175 culture flasks and filter through 40 um cell strainer. Cells counted with Invitrogen Countess (30,000,000 - 50,000,000 cells/flask). Cells diluted to a final concentration of 375 cells/uL in CO2 independent media and a Millipore multidrop used to dispense 1500 cells per well (4uL/well) into 13 1536-well Greiner White/Solid bottom, high base tissue-culture treated (TC) plates and one Aurora 1536-well Black/Clear bottom, low base, TC plate (for visual inspection of cell health throughout the duration of the assay). 2. Cells incubated for 24 h. at 37C in 95% RH incubator with metal lid having gas-exchange holes. 3. Prepare GloSensor Reagent (Promega): Reconstitute GloSensor luciferase substrate by adding 8.2mL Hepes buffer to 250mg substrate, mix well, protect from light and stored at -80C. Prepare a fresh 12% GloSensor solution in CO2 independent supplemented plating media (see above). Mix well and store at ambient temperature, protected from light. 1uL 12% GloSensor Luciferase Reagent added (2% final concentration) to respective columns of 13 x 1536-well Greiner plate with BioRaptr, 1uL CO2 independent plating media added to respective columns as vehicle control with BioRaptr. 4. Cells incubated for 2 h. at ambient temperature, protected from light with metal lid having gas-exchange holes. 5. 23nL of library compounds or DMSO vehicle control transferred to 13 Greiner white/solid bottom high base, TC plates in 11 interplate 1:3 titrations (see Yasgar, A. et al. 2008) with Pintool. 6. Cells incubated for 30-50 min. at ambient temperature protected from light with metal lid having gas-exchange holes. 7. Read cellular baseline GloSensor luminescence in presence of test library compounds on the ViewLux [Exposure = 10 s.; Gain = High; Speed = Slow; and Binning = 2X.] 8. hNppC peptide agonist solution prepared at 1 mM (in H2O) stock concentration. From this a working dilution was prepared at 6 nM in CO2 Independent media. 1uL of 6 nM hNppC agonist (1 nM final concentration) or CO2 Independent media vehicle control dispensed into respective columns of 13 x Greiner 1536-well white/solid bottom, tissue culture plates with BioRaptr. 9. Cells incubated for 20 min. at ambient temperature, protected from light with metal lid having gas-exchange holes. 10. […]
Consider `CCC(CC)c1cc([C@H]2CN3CC[C@H]2C[C@@H]3CNS(=O)(=O)Cc2ccccc2)nc(-c2ccncc2)n1`, for which the Potency is 21.7 µM (active).

`COc1cc2c(cc1Oc1cccc(N(C)C)c1)NC(=O)C21CCN(Cc2ccccn2)CC1`: the Potency was 21.7 µM (active).

As to `COc1cc2c(cc1Oc1cccc(N(C)C)c1)NC(=O)C21CCN(CCC(C)C)CC1`, the Potency was 28 µM (active).

With `CCC(CC)c1cc([C@H]2CN3CC[C@H]2C[C@@H]3CNC(=O)NCc2ccccc2)nc(-c2ccncc2)n1`, the Potency is 12.2 µM (active).

On to `COc1cc2c(cc1Oc1cccc(N(C)C)c1)NC(=O)C21CCN(c2cnccn2)CC1`, for which the Potency was 19.3 µM (active).

Regarding `COc1cc2c(cc1OCc1ccncc1)NC(=O)C21CCN(c2ncc(F)cn2)CC1`, the Potency was 39.6 µM (active).
